# Source: PubChem BioAssay (NCATS)
# A number with no mark means an inactive call.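 How the source made its calls: active means calcium activation more than 3 SD above the typical response in the agonist read; inactive means the rest.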 Residues, ends and D or L forms follow the SMILES beside them. *: point of attachment. Cbz = O=C(OCc1ccccc1)*
# Target: Thyrotropin-releasing hormone receptor (Homo sapiens) (UniProt P34981)
# Experiment: qHTS for Small Molecule Agonists and Allosteric Enhancers of Human TRH Receptor: Validation Screen for Agonists (AID 493127);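 further: intracellular calcium rise by fluo-8 fluorescence before TRH EC20 addition; 0% is about no effect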
# Settings: TRH receptor agonist cell assay; at 2 µM; active compounds read high
# Text: NIH Chemical Genomics Center [NCGC]
# NIH Molecular Libraries Probe Centers Network [MLPCN]
# Assay Submitter (PI): Marvin Gershengorn
# This project aims to identify small drug-like molecules that activate (agonists) the thyrotropin releasing hormone (TRH) receptor (TRHR) or enhance its TRH-stimulated activity (allosteric enhancers). TRHR, a drug-accessible cell surface receptor expressed in specific brain regions, and its ligand TRH have been implicated in several central nervous system disorders, including depression and anxiety. Small molecule TRHR agonists or allosteric enhancers that are metabolically stable and able to cross the blood-brain barrier might serve as probes to elucidate the roles of brain TRH receptors in animal models, and might be valuable as lead compounds for the development of drugs to treat patients with central nervous system disorders.
# Upon TRHR-Gq activation in TRHR cells, intracellular calcium is released from stores in the endoplasmic reticulum. […] This validation screen measures compound-induced activation of calcium release.
# For the HTS assay freshly prepared cells are plated at a density of 2000/well in 3 ul of complete DMEM medium containing 10% serum in 1536-well plates and cultured over night at 37 C in a humidified incubator with 5% CO2. The next day, 2 ul of a no wash calcium dye (ABD Bioquest) was added to the cells and plates were incubated at room temperature for 1 hour. For the assay, assay plates were loaded into the FDSS kinetic plate reader. A 10 cycle (1 second/cycle) baseline measurement is taken and then the FDSS online 1536 pintool delivers 23 nl of compound library (as well as TRH controls) to the plate. The plate is measured for kinetically at 1 cycle/sec for 180 seconds and is considered to be the agonist portion of the assay (eg, compounds which activate a positive calcium response during this portion are flagged as potential agonists). Following the 180 second read, 1 ul of either an EC20 (positive modulation assay) is delivered by an onboard pipette head. Measurements are taken kinetically for an additional 180 seconds.
# TRHR FDSS Screening Protocol
# 1. Reagent, 3 uL 2000 cells/well 1536 TC treated Black plate in media containing 10% FCS
# 2. Time, 18 hours, 33.5C 5% CO2 (cells grown at 37C)
# 3. Reagent, 2 uL ABD fluo-8 Ca dye
# 4. Time, 30 min-1.5hrs hours, Room temp (6 plates/batch)
# 5. Detector, EX 480/EM 530C, FDSS 10 cycles baseline (1sec/cycle)
# 6. Compound, 23 nL of stock solution from library
# 7. Detector, EX 480/EM 530C, FDSS 230 cycles (1sec/cycle) Agonist mode
# 8. Compound, 1 ul EC20 of TRH made up in HEPES HBSS, 10 nM final
# 9. Detector, EX 480/EM 530C, FDSS 100 cycles (1sec/cycle) Potentiator mode
# Thyrotropin-releasing hormone receptor (Homo sapiens), sequence (P34981 whole entry, looked up): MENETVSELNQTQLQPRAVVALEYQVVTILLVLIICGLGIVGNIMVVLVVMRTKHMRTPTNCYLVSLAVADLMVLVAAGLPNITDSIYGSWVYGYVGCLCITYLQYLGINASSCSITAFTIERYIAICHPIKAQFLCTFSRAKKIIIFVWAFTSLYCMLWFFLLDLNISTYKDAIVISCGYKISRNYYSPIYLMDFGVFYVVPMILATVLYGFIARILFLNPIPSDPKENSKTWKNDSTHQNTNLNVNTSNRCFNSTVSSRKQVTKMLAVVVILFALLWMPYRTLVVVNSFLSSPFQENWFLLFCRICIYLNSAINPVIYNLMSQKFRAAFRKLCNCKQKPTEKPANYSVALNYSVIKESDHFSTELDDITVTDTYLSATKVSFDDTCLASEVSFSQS
row,Compound,activation
1,CC(C)C[C@H](NC(=O)[C@H](O)[C@H](N)Cc1ccccc1)C(=O)O,-0.0625%
2,NC1(C(=O)O)CCCCC1,0.5%
3,O=S(=O)(c1cccc2c(Cl)cccc12)N1CCCNCC1,1.56%
4,Nc1ccc(CCNc2ncnc3c2ncn3C2OC(CO)C(O)C2O)cc1 (stereo not given),1.06%
5,CC[C@H](NC(=O)c1c(C)c(-c2ccccc2)nc2ccccc12)c1ccccc1,-8.62%
6,CN1C2CCC1CC(OC(c1ccccc1)c1ccccc1)C2 (stereo not given),1.5%
7,COc1ccccc1N1CCN(CCCCNC(=O)c2ccc3ccccc3c2)CC1,3%
8,COc1ccc(-c2ccc(N)[n+](CCCC(=O)O)n2)cc1,1%
9,O=c1ccc2c(OCCCCc3ccccc3)c3ccoc3cc2o1,-9.69%
10,N[C@H](C(=O)O)[C@H](O)C(=O)O,0.0625%
11,C=C1C(=O)O[C@@H]2[C@H]3O[C@]3(C)CCC=C(C)CC[C@@H]12,-0.125%
12,CC(C)[C@H](NC(=O)OCc1ccccc1)C(=O)N[C@H](C=O)Cc1ccccc1 (Cbz-Val-Phe-aldehyde),0.25%
13,CC(=O)O[C@H]1CC2(C)[C@@H](C[C@@H](O)[C@H]3[C@@]4(C)CC[C@@H](O)[C@@H](C)[C@@H]4CC[C@@]32C)C1=C(CCC=C(C)C)C(=O)O (stereo not given in full),1.06%
14,N=C(N)c1ccc(N)cc1,-2.75%
15,O=C1OC(=O)C2C3CCC(O3)C12 (stereo not given),0.938%
16,Cn1c(=O)c2c(nc(/C=C/c3cccc(Cl)c3)n2C)n(C)c1=O,-2.88%
17,CC(N)=O,0.25%
18,Cc1cc2c(cc1Cl)N(C(=O)Nc1ccnc3ccccc13)CC2,1.44%
19,O=C(O)CCC(=O)N1CCCC1C(=O)O (stereo not given),-0.312%
20,Cc1cccc(C)c1OCC(N)C(C)C (stereo not given),1.56%

row,Compound,activation
1,O=c1[nH]c(=O)c2nc3ccccc3nc2[nH]1,3.81%
2,Nc1nc2ccc(Cl)cc2c2nc(-c3ccco3)nn12,0.25%
3,O=c1cc(O)cc(/C=C/c2ccc(O)c(O)c2)o1,-0.438%
4,S=C(S)N1CCCC1,-0.188%
5,COc1cc(CC(=O)O)ccc1O,0.125%
6,O=C1C2C=CC=CC2=NC(=S)N1CCN1CCC(=C(c2ccc(F)cc2)c2ccc(F)cc2)CC1 (stereo not given),-4.38%
7,c1ccc2nc(C3=NCCN3)ccc2c1,0.0625%
8,O=C1Nc2ccc(I)cc2/C1=C/c1cc(Br)c(O)c(Br)c1,8.19%
9,N[C@H](C(=O)O)[C@H]1C[C@@H]1C(=O)O,0.812%
10,O=C1NC(=O)c2cc(Nc3ccccc3)c(Nc3ccccc3)cc21,6%
11,CCCCCC[C@@H]([C@@H](C)O)n1cnc2c(N)ncnc21,0.875%
12,Cc1ccccc1/C=C/C1=NCCN1,0.5%
13,CCCn1c(=O)c2c(ncn2C)n(CCC)c1=O,0.5%
14,C=C(C)C1CC=C(C(=O)O)CC1 (stereo not given),1.12%
15,C#CCn1c(=O)c2c(ncn2C)n(C)c1=O,0.938%
16,CN(C)S(=O)(=O)c1ccc2c(c1)/C(=C/c1cc3c([nH]1)CCCC3)C(=O)N2,26.3%
17,COC(=O)C(C)(N)Cc1ccc(O)cc1 (stereo not given),0.125%
18,O=c1ccn([C@@H]2O[C@H](COP(=O)(O)OP(=O)(O)O)[C@@H](O)[C@H]2O)c(=O)[nH]1,0.188%
19,C=CCN1CCc2c(cc(O)c(O)c2Br)[C@@H](c2ccccc2)C1,-5.81%
20,NC(=O)CC[C@H](N)C(=O)O,-0.625%
